This is an account of results in PubChem BioAssay (NCI).

“And” between values parts separate entries of the source, which are not always exact repeats. Equal entries are not always repeated. The panel holds about 83,000 compounds, 20% with a hit somewhere; the sample as a whole holds those more often.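 Single-concentration screen, 48 h exposure, 96-well plates. Endpoint: percent growth. Below 10 = active.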 A number with no mark means an inactive call. The source made the active and inactive calls.

This assay relates to MDA-MB-468 breast. Kind of assay: NCI-60 one-dose screen, 48 h (100 = growth as untreated, 0 = no growth, -100 = all killed). As to conditions: 10 µM unless noted. Here is the method: Growth inhibition of the MDA-MB-468 human Breast tumor cell line is measured as a screen for anti-cancer activity. Cells are grown in 96 well plates and exposed to the test compound for 48 hours. Compounds are tested at a single concentration, which is 10^-5 M for most compounds. The reported endpoint is percent growth (GI% or GIPRCNT), where numbers from 0 - 100% represent growth inhibition, and numbers from -100% - 0 represent cell death. For example, a value of 40 represents 60% growth inhibition. A value of 0 means no net growth occurred over the course of the experiment. A value of -40 indicates 40% of cells at the beginning of the experiment died by the end of the experiment. A value of -100 means all cells are dead at the end of the experiment.
NCI-60 Human Tumor Cell Lines Screen was performed using the standard one-dose NCI protocol, which is described in more detail at https://dtp.cancer.gov/discovery_development/nci-60/default.htm.
Compounds with GIPRCNT values below 10 were considered active. Activity score was based on GIPRCNT using the following formula: […]
Score is 0 for GIPRCNT values of 100 or above, 50 for GIPRCNT values of 0, and 100 for GIPRCNT values of -100.
For `CCCCCCCCCCCCCCCC[N+](C)(C)C`, the growth is -77.9% (active) and -17% (active).

For the molecule `[Cl][Hg][c]1cc[c]([Hg][Cl])o1`, the growth is -0.231% (active).

As for `C[CH2][Pb]([CH2]C)([CH2]C)[O]C(=O)c1ccc(N)cc1`, the growth is -11.9% (active).

Turning to `[Cl][Hg][n]1cnc2c(Cl)c(Cl)c(Cl)cc21`, the growth was 115%.

As for `O=C1OCC2=C1C(c1ccccc1)c1cc3c(cc1N2)OCO3` (stereo not given), the growth is -9.05% (active).

For the molecule `Oc1c(CCl)cc(Cl)cc1CCl`, the growth was 113%.

Take `CN1C(=O)NC(=O)C(N=Nc2ccc(Cl)cc2)C1=O` (stereo not given): the growth is 90.4%.

With `CC1(C)N=C(N)N=C(N)N1c1ccc(CCCCc2ccc(S(=O)(=O)F)cc2)c(Cl)c1`, the growth is 7.5% (active).

On to `CCCCC1(CCC)C(=O)NC(=S)NC1=O`, for which the growth is 98.7%.

On to `CC[C@]12C=CCN3CC[C@@]4(c5ccc(OC)cc5N(C)[C@H]4[C@@](O)(C(=O)OC)[C@@H]1OC(=O)CCCC[P+](c1ccc(OC)cc1)(c1ccc(OC)cc1)c1ccc(OC)cc1)[C@@H]32`, for which the growth was -92.7% (active).

On to `COC(C)(C)CCC[C@H](C)C/C=C/C(C)=C/C(=O)OC(C)C`, for which the growth is 86.7%.

Turning to `O=C(CC1(O)C(=O)N(Cc2ccccc2)c2ccccc21)c1ccc(C(=O)NCC2CCC3(CC2)OOC2(CCCCC2)OO3)cc1` (stereo not given), the growth was -56.6% (active).

For the molecule `O=C(/C=C/c1ccccc1)N[C@@H](CO)Cc1cnc[nH]1`, the growth was 102%.

With `N#CC1(c2ccccc2)CCN(Cc2ccccc2)CC1`, the growth is 90.2%.

In the case of `COC(=O)[C@H](Cc1ccccc1)NC(=O)c1csc([C@@H](C[C@H](C(C)C)N(C)C(=O)[C@@H](NC(=O)[C@H]2CCCN2C)C2CC2)OC(C)=O)n1`, the growth was -5.59% (active).

For the molecule `CC(C)=CCC/C(C)=C/C=N\N=C(/N)N[N+](=O)[O-]`, the growth was 103%.

As for `O=C(CCCc1ccc(N(CCCl)CCCl)cc1)OCc1ccccc1`, the growth is 87%.

On to `CCOc1cc(/C=N\Nc2nnc(C)n2N)c(C)cc1N(CCCl)CCCl`, for which the growth was -21.1% (active).

In the case of `Cc1ccc(N2CCN(CCC#N)CC2)cc1`, the growth is 105%.

Turning to `O=C1CN=C(c2ccc(Cl)cc2)c2sccc2N1`, the growth is 104%.

On to `Cc1cc(NC(=O)NCCCOc2ccc(N3C(N)=NC(N)=NC3(C)C)cc2Cl)ccc1S(=O)(=O)F`, for which the growth is 7.83% (active).

For `NC(=S)c1cn(C2OC(CO)C(O)C2O)c2ncnc(N)c12` (stereo not given), the growth was -43.2% (active).

`Cn1cc(-c2csc(-c3cn(CCN4CCOCC4)c4ccccc34)n2)c2cccnc21`: the growth was 63.3%.

Regarding `Nc1ccc2c(c1)oc1ccccc12`, the growth is 92.6%.

Regarding `Cn1cc(C2=C(c3cn(C4CCN(Cc5ccccn5)CC4)c4ccccc34)C(=O)NC2=O)c2ccccc21`, the growth is 119%.

As for `CO[C@H](C(=O)O)[C@@H]1Cc2cc3cc(OC4CC(OC5CC(O)C(O)C(C)O5)C(O)C(C)O4)c(C)c(O)c3c(O)c2C(=O)[C@H]1OC1CC(OC2CC(OC3CC(C)(O)C(O)C(C)O3)C(O)C(C)O2)C(O)C(C)O1` (stereo not given in full), the growth was -16.7% (active).

In the case of `C[C@]12CC[C@H]3[C@@H](C[C@@H]4SC(Nc5ccccc5)=N[C@@]45C/C(=N/O)CC[C@]35C)[C@@H]1CCC2=O`, the growth was 59.9%.

Take `CCCCOCCOP(=O)(OCCOCCCC)OCCOCCCC`: the growth was 91.5%.

Consider `CN1[C@@H](CC(=O)c2ccccc2)CCC[C@H]1CC(=O)c1ccccc1`, for which the growth was 101%.

For the molecule `Oc1ccccc1C=NCCN=Cc1ccccc1O.[Fe]`, the growth is 64.3%.

With `CC1(C)C=Cc2c(ccc3c2[N+]([O-])=C2C3=C[C@@]34NC(=O)[C@]5(CCCN5C3=O)C[C@@H]4C2(C)C)O1`, the growth is 8.16% (active).

Take `COc1ccc(/C=C(/C)[N+](=O)[O-])cc1OC`: the growth is -87.6% (active) and -87% (active).

In the case of `C=C(C)[C@@]12OC3(/C=C/C=C/CCCCC)O[C@@H]1[C@@H]1[C@@H]4O[C@]4(CO)[C@@H](O)[C@]4(O)C(=O)C(C)=C[C@H]4[C@@]1(O3)[C@H](C)[C@H]2OC(=O)c1ccccc1`, the growth is 56.5%.

On to `C[C@@H]1O[C@@H](O[C@H]2C[C@@H](O)[C@]3(CO)C4C(CC[C@]3(O)C2)[C@@]2(O)CC[C@H](C3=CC(=O)OC3)[C@@]2(C)C[C@H]4O)[C@H](O)[C@H](O)[C@H]1O` (stereo not given in full), for which the growth is -68.2% (active).

In the case of `Oc1cc[c]([Hg][Cl])cc1`, the growth was 93.6%.

As to `CC(C)(C)OOC(=O)/C=C\C(=O)OOC(C)(C)C`, the growth was 108%.

In the case of `COc1cccc(C=NC(Cc2cnc[nH]2)C(=O)O)c1O` (stereo not given), the growth is 55.4%.

With `Cc1nc2ccccc2c(=O)n1-c1ccccc1F`, the growth is 105%.

For `C[CH2][Sn]([CH2]C)([CH2]C)[NH]S(=O)(=O)c1ccc(C)cc1`, the growth was 114%.

Consider `O=C(Nc1ccc([N+](=O)[O-])cc1)C(Cl)(Cl)Cl`, for which the growth was 96.5%.
